{"source": "PubChem BioAssay (EPA / NIEHS)", "note": "The source made the active and inactive calls. How the source made its calls: active means hit-call score of the fitted dose curve at least 0.9, where 1 is the maximum; inactive means score below 0.9.", "data": [{"experiment": "CCTE_Mundy_HCI_Cortical_Synap_Neur_Matur_CellBodySpotCount: CCTE's Synaptogenesis and Neurite Maturation Assay in rat cortical cells for Cell Body Spot Count, Mundy Lab (AID 2284223)", "protocol": "CCTE_Mundy_HCI_Cortical_Synap&Neurite_Matur is a multiplexed, cell-based-readout assay that uses rat primary cortical cells with measurements taken at 288.33 hours after chemical dosing in a microplate: 96-well plate.CCTE_Mundy_HCI_Cortical_Synap_Neur_Matur_CellBodySpotCount is one of eight components of the CCTE_Mundy_HCI_Cortical_Synap&Neurite_Matur assay. It measures synaptogenesis and neurite maturation related to number of cell body-associated synapses (synaptophysin puncta) per neuron using High Content Imaging of fluorescently labelled markers.[…] Using a type of morphology reporter, loss -of-signal activity can be used to understand developmental effects.\nCells are plated onto 96 well plates and allowed 2 hr for attachment to the substrate. At days in vitro (DIV) 5, Cytosine Arabinoside (AraC) is added to arrest glial cell growth. Chemicals are dosed and a media change is performed at DIV 7 of differentiation and is continued through DIV 12 when the experiment is terminated. Cells are fixed with […] and Hoechst Dye. Cells are stained using Millipore Mouse anti-MAP2MAB3418 (1:800) and Millipore Rabbit anti-Synaptophysinsc-1750 (1:250) primary antibodies and Alexa Fluor-488 goat anti-mouse and AlexaFluor-546 goat anti-rabbit secondary antibodies to label neuronal cell nuclei, synapses and neurites. A Cellomics ArrayScan VTi HCS Reader is used for automated image acquisition and analysis of neurite outgrowth.", "values": [{"compound": "COP(=S)(OC)SCN1C(=O)c2ccccc2C1=O", "outcome": "inactive"}, {"compound": "[O-][Cl+]O", "outcome": "inactive"}, {"compound": "CC(C)COC(=O)c1ccccc1C(=O)OCC(C)C", "AC50": "83.8 µM (active)"}, {"compound": "COC(=O)Nc1nc2ccccc2[nH]1", "outcome": "inactive"}, {"compound": "CNC(=O)Oc1cccc2c1OC(C)(C)C2", "outcome": "inactive"}, {"compound": "CCCCOC(=O)c1ccccc1C(=O)OCc1ccccc1", "outcome": "inactive"}, {"compound": "CN(C)[C@@H]1C(=O)C(C(N)=O)=C(O)[C@@]2(O)C(=O)C3=C(O)c4c(O)cccc4[C@@](C)(O)[C@H]3C[C@@H]12", "outcome": "inactive"}, {"compound": "OCCOCCO", "outcome": "inactive"}, {"compound": "CC(C)(C)C(O)(CCc1ccc(Cl)cc1)Cn1cncn1", "note": "(configuration not stated)", "outcome": "inactive"}, {"compound": "CCC[CH2][Sn]([Cl])([CH2]CCC)[CH2]CCC", "AC50": "0.102 µM (active)"}, {"compound": "ClC1=C(Cl)C2(Cl)C3C(Cl)C=CC3C1(Cl)C2(Cl)Cl", "note": "(configuration not stated)", "AC50": "12.4 µM (active)"}, {"compound": "Nc1cc(Cl)cc(C(=O)O)c1Cl", "outcome": "inactive"}]}]}
